Only some compounds are listed: those with a hit (about 2.4% of all), similar ones and a draw of the others.
Apoferritin bind: candidate novel general anesthetic via apoferritin binding; apoferritin/1-aminoanthracene competitive binding, fluorescence; Potency, µM (top dose mostly 77.5 µM), most hits filed as inhibitors; 350,000 tested, 0.074% active; AID 485281; further: nearly all actives have a fitted effect of over 20% in size
Target sequence (P02791 2-175 limits assumed): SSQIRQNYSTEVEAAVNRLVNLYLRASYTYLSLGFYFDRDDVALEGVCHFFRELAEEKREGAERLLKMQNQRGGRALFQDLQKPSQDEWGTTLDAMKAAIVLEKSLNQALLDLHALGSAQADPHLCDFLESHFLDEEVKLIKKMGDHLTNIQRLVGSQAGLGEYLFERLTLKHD
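In PBS, apoferritin at 10 uM is loaded with 1-AMA from a 50% saturated solution. After 10 min of compound exposure at ambient temperature, reduced 535 nm fluorescence indicates probe displacement.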
ATXN2 expr inh: ATXN2 expression inhibition; HEK-293 ATXN2-luciferase reporter, luminescence, 24 h; Potency, µM (highest dose often 57 µM), usual class: inhibitors; 360,000 tested, 0.72% active; AID 1745845; further: nearly all actives have a fitted effect of over 55% in size
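ATXN2-luciferase reporter cells (luciferase flanked by upstream and downstream ATXN2 gene portions) were treated 24 h at 37 °C with compounds at up to 57 uM. SteadyGlo luminescence gave expression; GF-AFC fluorescence gave viability.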
S2 tox: reduces viability in counter-screen for ATXN expression inhibitors; Potency, µM (titrated, usually from 56.7 µM), hits mostly cytotoxic; S2 cells (HEK-293 line with an ATXN2-luciferase reporter) viability, CellTiter-Fluor protease fluorescence, 24 h; 400,000 tested, 0.49% active; further: nearly all actives have a fitted effect of over 40% in size
HepG2 viability: counter-screen for TGF-b inhibitors: cytotoxicity in HepG2 cells | HepG2 CAGA-GFP viability, ATP luminescence, 18 h | Potency, µM (series often up to 46.1 µM), usual class: cytotoxic | 410,000 tested, 0.76% active
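CellTiter-Glo luminescence gave cytotoxicity after 18 hours at 37 degrees C. The cells were HepG2 CAGA-GFP in 1% FBS DMEM, stimulated with 500 pg/mL TGF-beta after compound addition. %Activity was normalised to no-cell wells (complete cell-killing) and DMSO (no toxicity), and curves were fitted and classified.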
TGFb SMAD3 inh: blocks TGF-b signaling; HepG2 CAGA-GFP TGF-b/SMAD3 reporter, GFP fluorescence, 18 h; TGF-beta stimulated, 500 pg/mL final; Potency, µM (titrated, usually from 46.1 µM), hits mostly inhibitors; 410,000 tested, 1.2% active; further: nearly all actives have a fitted effect of over 65% in size
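GFP signal (ex488/em500-530) from TGF-beta-stimulated HEPG2 CAGA-GFP cells, 500 pg/mL final, 18 h at 37 degrees C in DMEM plus 1% FBS, normalized to unstimulated and DMSO-stimulated controls.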
Numbers stand for hits; 0 = inactive; ? = inconclusive; - = no result given; ! = a repeat was not active; [ ] = dose if it differs, or a comment. The call rests on the fitted dose curve; in most records, active means well fitted curve in the direction sought with a large enough effect; inconclusive means small, poorly fitted or top-dose-only effect, or another doubt; inactive means no such curve, though single readings can be large; an effect the other way counts as inactive or inconclusive.

SMILES | Apoferritin bind | ATXN2 expr inh | S2 tox | HepG2 viability | TGFb SMAD3 inh
O=c1c2ccccc2sn1-c1nccs1 | 0 | 0[11.3 µM] | ? | 0 | 0
CC(C)(O)C#Cc1ccc(CN2CCc3nnc(CNC(=O)c4cccc(F)c4)n3CC2)cc1 | - | - | 0 | - | -
CC(=O)N(C1CC(C)C(C#N)(C#N)C1(C#N)C#N)N(C)C (stereo not drawn) | 0 | ? | 30µM | 0 | ?
Cc1ccc(NCc2nc3ccccc3n2CCOc2ccccc2)cc1 | 0 | 0 | ? | 0 | 18µM!
Cc1c(CN2CCOc3c(O)cc(-c4nc5ccccc5s4)cc3C2)cnn1C | - | - | 0 | - | -
O=C(/C=C/c1ccccc1)COC(=O)c1ccccc1 | - | 0 | 0 | 0 | 0
COC(=O)C1=C(C(=O)c2ccccc2)C(c2ccccc2)n2nnnc2N1 (stereo not drawn) | 0 | ? | 20µM | 0 | 0
Clc1cccc(-n2nnnc2NCc2ccccc2Oc2ccccn2)c1Cl | - | 0 | - | - | -
O=C(CCl)Nc1cccc(-c2cnc3ccccc3n2)c1 | ? | ? | - | 11µM | 7.1µM
OC1CCC(Nc2ncc3nc(Nc4c(F)cc(F)cc4F)n([C@@H]4CCOC4)c3n2)CC1 (stereo partly drawn) | - | 0 | - | - | -
Cc1cc(C)c2c(=O)n(CC(=O)Nc3ccc(Cl)cc3)sc2n1 | 0 | 0 | ? | 0 | ?
Cc1c(CCCN)c2ccccc2n1Cc1ccccc1 | 0 | ? | ? | 16µM | ?
O=C(NCCCN1CCCC1)c1ccc2c(c1)N(Cc1cccc(Cl)c1)C(=O)c1ccccc1S2=O (stereo not drawn) | 0 | 0 | 0 | 0 | 0
CCCCOc1ccc(Br)cc1/C(C)=N/NC1=NCCN1 | 0 | 18µM | - | 11µM | ?
Cc1cccc(-c2nnc3sc(-c4ccccc4C)nn23)c1 | ? | 0 | 0 | 12.6µM | 0
CN(C)CCCn1c(=O)n(Cc2ccco2)c(=O)c2c3c(sc21)CCCCC3 | 0 | 0 | 0 | 12.6µM | ?
Cc1ccc(NC(=O)Cn2cc(S(=O)(=O)N3CCCC3)c(S(=O)(=O)N3CCCC3)c2)cc1F | 0 | 0 | 0 | 0 | 0
CCc1ccc(C2=NN(CCC(=O)NCCc3ccccc3)C(=O)CC2)cc1 | ? | - | - | 0 | 0
O=C1NC(Cc2ccc(O)cc2)c2nc3cc(F)ccc3c(=O)n2-c2cc3ccccc3cc21 (stereo not drawn) | - | ? | ? | 0 | 20µM
Cc1cnc(-n2ncc(C(=O)NCc3ccncc3)c2C2CC2)nc1-c1cccs1 | - | - | 0 | - | -
Cc1cccc(CCN(CC(=O)NCc2ccc(F)cc2)C(=O)c2csnn2)c1 | 0 | 0 | 0 | 0 | 0
Cc1nc(N/N=C/c2ccc(O)cc2)c2cnn(-c3ccccc3)c2n1 | 0 | 0 | ? | 16µM | 0
CCOc1ccc(N2C(=O)c3[nH]nc(-c4ccc(OC)cc4)c3C2c2cccs2)cc1 (stereo not drawn) | 0 | ? | 18µM | 0 | ?
C[n+]1c2n(c3ccccc31)N=C(c1cc(C(C)(C)C)c(O)c(C(C)(C)C)c1)CS2 | ? | ? | 22µM | 0 | 6.3µM
COc1cccc(C(=O)NNC2=C(C(=O)C(F)(F)F)CCC2)c1 | 0 | 0 | 0 | 4µM | ?
SMILES | Apoferritin bind | ATXN2 expr inh | S2 tox | HepG2 viability | TGFb SMAD3 inh
OC(CNCC1CCCO1)Cn1c2ccc(Cl)cc2c2cc(Cl)ccc21 (stereo not drawn) | 0 | ? | ? | 0 | ?
CC(C)Oc1cc(F)ccc1-c1cc(C(=O)Nc2cccc(C(F)(F)F)c2)[nH]n1 | - | ? | 28.2µM | 0 | ?
Cc1ccc(C(=O)Nc2ccc(S(=O)(=O)N3CCCC3)cc2)o1 | 0 | 0 | 0 | 0 | 0
COc1cccc(O)c1CN1CCC(C(=O)Nc2ccc(Oc3cccnc3)cc2)CC1 | ? | 0 | 0 | 0 | 0
O=C(/C=C/c1ccccc1)CC(O)(c1ccccc1)C(F)(F)F (stereo not drawn) | ? | ? | ? | 0 | 11µM
NC(N)=NCC1COC2(CCCCC2)O1 (stereo not drawn) | - | - | 0 | - | -
CCC[C@H](Nc1nc(-c2ccc(NC(=O)NCC)c(OC)c2)ncc1C)c1cccnc1 | - | 0 | - | - | -
COCC(=O)Nc1cc(C(=O)N2CCCCC2c2nccn2C)cc2nc(-c3ccccc3)n(C)c12 (stereo not drawn) | - | - | 0 | - | -
O=C(Nc1ccn(CCCN2CCN(Cc3cccc4ccccc34)CC2)c(=O)n1)OCc1ccccc1 | - | 28µM | - | 0 | ?
CCCC(=O)N(C1CC(C)C(C#N)(C#N)C1(C#N)C#N)N(C)C (stereo not drawn) | 0 | ? | ? | 0 | 11µM
Cc1ccc2c(c1)c(=O)c1ccccc1n2CCCC(=O)Nc1ccc(C)c(F)c1 | 0 | 0 | - | 0 | 6.31µM
COc1ccc(OCC(O)CNCCOc2ccccc2OC)c(C(C)(C)C)c1 (stereo not drawn) | 0 | - | - | 0 | 12.6µM
COc1cccc(Nc2sc(C(=O)c3ccc(Cl)cc3)c(N)c2C(=O)NCCc2ccc(OC)c(OC)c2)c1 | 0 | ? | ? | 0 | ?
Cc1cc(C)c(C#N)c(SCCS(=O)(=O)Cc2ccc(Cl)cc2)n1 | 0 | 0 | 0 | 0 | 14µM
Cn1c(SCc2ccccc2)nccc1=O | - | 0 | 0 | 0 | 0
CC1CCCN(CCCNC(=O)c2ccc3c(c2)N(Cc2ccc(Cl)cc2)C(=O)c2ccccc2S3(=O)=O)C1 (stereo not drawn) | ? | - | - | 20µM | ?
Cn1nnnc1SCCCNCc1cccc(OCc2ccccc2Cl)c1 | ? | ? | ? | 0 | 10µM
COc1ccc(CNC(=O)Cc2c(C)c3cc4c(C)coc4cc3oc2=O)cc1 | 0 | - | - | 0 | 0
Cc1cc(SCC(=O)c2ccc(Br)cc2)cc(C)[o+]1 | - | - | - | 0 | 0
CCN(Cc1ccccc1)S(=O)(=O)c1cc(C(=O)Nc2cc(Cl)cc(Cl)c2)ccc1F | 0 | - | - | 0 | 5µM
O=C(Nc1ccc(Cl)c([N+](=O)[O-])c1)c1ccc(NCCCN2CCOCC2)c([N+](=O)[O-])c1 | 0 | 32µM | ? | 0 | 0
C/C(=N\Nc1nc2ccccc2s1)c1ccc(Br)s1 | 0 | 0[11.3 µM] | - | 0 | 13µM
O=c1[nH]c2ccccc2n1CCCN1CCN(C(c2ccccc2)c2ccccc2)CC1 | 0 | 32µM | ? | - | -
CCC[N+](C)(C)c1ccc(/C=C/c2ccnc3ccccc23)cc1 | - | - | - | 0 | 2µM
CCN1CCCC1CNC(=O)c1cc2c(-c3ccc(Cl)cc3)nn(C)c2s1 (stereo not drawn) | 0 | 25µM | 14µM | 0 | ?
SMILES | Apoferritin bind | ATXN2 expr inh | S2 tox | HepG2 viability | TGFb SMAD3 inh
Cc1ccc(C(=O)CN2C(=O)c3ccccc3S2(=O)=O)cc1 | 0 | 1µM | 0 | 0 | 0
CC(C)(O)[C@H]1CC[C@@](C)([C@H]2[C@@H](O)C[C@@]3(C)[C@@H]4C[C@H](O[C@@H]5O[C@H](CO)[C@@H](O)[C@H](O)[C@@H]5O)[C@H]5C(C)(C)[C@@H](O[C@@H]6OC[C@@H](O)[C@H](O)[C@@H]6O)CC[C@@]56C[C@@]46CC[C@]23C)O1 | - | 0 | - | - | -
CN(Cc1ccccc1)C(=O)c1ccc(Nc2nc(C(N)COCc3ccccc3)cs2)nc1 (stereo not drawn) | - | ? | ? | 0 | ?
Cc1ccc2[nH]cc(C(c3ccccc3)c3ccc(C)s3)c2c1 (stereo not drawn) | 0 | ? | ? | 11µM | 13µM
O=C(Cn1c(=O)n(Cc2ccco2)c(=O)c2ccccc21)Nc1cccc(Cl)c1 | 0 | ? | ? | 0 | 10µM
COc1coc(C(O)CN)cc1=O (stereo not drawn) | 0 | 0 | 0 | 0 | 0
C[C@]12CCC(=O)C=C1[C@@H]1CC1[C@H]1[C@H]3[C@@H]4C[C@H]4[C@@]4(CCC(=O)O4)[C@@]3(C)CC[C@H]12 (stereo partly drawn) | - | 0 | - | - | -
COc1ccc(CC(=O)N(C)CC(=O)Nc2ccc(F)cc2)cc1S(=O)(=O)N1CCOCC1 | - | 0 | 0 | 0 | 0
COCCNC(=O)/C(C#N)=C/C=C/c1ccccc1[N+](=O)[O-] | 0 | ? | ? | 0 | 20µM
COc1cc(=O)n2c(c1C(=O)NCc1nonc1C)CCN(Cc1c[nH]c3ccccc13)CC2 | - | - | 0 | - | -
